# AID inh: blocks human AID cytidine deaminase activity | Q9GZX7 | AID deamination FRET fluorescence, UDG-coupled, 4 h | Potency, µM (doses to about 115 µM), usual class: inhibitors | hit rate 0.32% among 91,000; further: nearly all actives have a fitted effect of over 25% in size
# Target sequence (Q9GZX7 whole entry, looked up): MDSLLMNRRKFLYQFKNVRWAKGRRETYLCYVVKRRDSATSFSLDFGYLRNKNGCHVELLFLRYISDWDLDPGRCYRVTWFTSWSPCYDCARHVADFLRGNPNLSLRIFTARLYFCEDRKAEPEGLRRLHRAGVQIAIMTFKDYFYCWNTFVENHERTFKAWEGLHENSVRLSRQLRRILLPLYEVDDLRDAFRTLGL
# UDG counterscr: UDG inhibition counter-screen; FRET deamination/UDG coupled assay, UDG read, 4 h; Potency, µM (top dose mostly 115 µM), most hits filed as inhibitors; hit rate 0.14% among 91,000; AID 1347430; further: nearly all actives have a fitted effect of over 65% in size
# A number is an active result; 0 = inactive; ? = inconclusive. Most compounds without a hit are left out; they make up all but 0.47% or so of the library. The call rests on the fitted dose curve; in most records, active means well fitted curve in the direction sought with a large enough effect; inconclusive means small, poorly fitted or top-dose-only effect, or another doubt; inactive means no such curve, though single readings can be large; an effect the other way counts as inactive or inconclusive.
SMILES,AID inh,UDG counterscr
CC(C)NS(=O)(=O)c1ccc(Cl)c(C(=O)NCc2ccc(-c3nc4ccccc4s3)o2)c1,0,0
Cc1ccc(C)c(CNC(=O)C2CCCCN2S(=O)(=O)c2ccc(F)cc2)c1 (stereo unspecified),0,?
CCOc1ccc(-c2nc(CSCC(=O)N3CCN(c4cccc(C(F)(F)F)c4)CC3)c(C)o2)cc1,32µM,0
COc1ccccc1/C=C/C=C(/C#N)c1nc2ccccc2[nH]1,0,0
O=S1(=O)c2ccccc2N(Cc2ccc(Cl)cc2)c2ccccc21,79µM,0
COc1ccc(C(=O)Nc2ccc(NC(=O)c3cccs3)cc2)cc1OC,63µM,0
Cc1ccccc1C1/C(=C(\O)c2ccccc2F)C(=O)C(=O)N1c1ccc(CC(=O)O)cc1 (stereo unspecified),0,0
COC(=O)c1ccc(NC(=O)CN(Cc2ccccc2)S(=O)(=O)c2ccc(C)cc2)cc1,0,0
Clc1ccccc1-c1nnc(SCc2nc(-c3ccccc3)no2)n1-c1ccccc1,?,79µM
Cc1cccc(N/C=C/C(=O)c2ccc([N+](=O)[O-])cc2)c1,0,0
Cc1ccc(CNC(=O)c2ccc(-c3nc(CS(=O)c4ccccc4)c(C)o3)cc2)cc1 (stereo unspecified),0,0
O=C(O)CC1CC(=O)OC1=O (stereo unspecified),0,0
CCCCCc1ccc(-c2ccc(C(=O)O)cc2)cc1,0,0
O=C(NCc1ccccc1S(=O)(=O)N1CCOCC1)c1ccc(F)cc1,0,0
COCCCNC(=O)c1cc2c(-c3cccc(OC)c3)nn(C)c2s1,0,0
COc1ccccc1C(=O)Oc1c(Sc2ccccc2)c(C)nn1-c1ccccc1,44.7µM,?
Cc1cccc(N2CCN(C(=O)c3cc4ccc5cccnc5c4[nH]3)CC2C)c1 (stereo unspecified),35.5µM,?
O=C(NCc1cccs1)c1ccc(CSc2nc3ccncc3n2Cc2ccccc2F)cc1,79µM,0
Cn1ccnc1COc1ccc(CSc2nnnn2C(C)(C)C)cc1,0,0
CCC1c2ccsc2CCN1C(=O)COc1ccc2ccc(=O)oc2c1 (stereo unspecified),0,0
CC1Cc2ccccc2N1S(=O)(=O)c1nnc(NC(=O)c2ccccc2Br)s1 (stereo unspecified),45µM,0
Cc1ccc(C)c(N2CCN(C(=O)c3cn(CC(C)C)c(=O)c4c3c3ccccc3n4C)CC2)c1,28.2µM,?
CC(C)Oc1ccc(CNC(=O)Nc2ccc3c(c2)N(C)C(=O)c2ccccc2S3)cc1,?,0
COc1ccc(C2CC(=O)Nc3nc(N)sc32)cc1OC1CCCC1 (stereo unspecified),?,0
Cc1ccc2c(CSc3nnc(NCC(C)C)s3)cc(=O)oc2c1,0,0
SMILES,AID inh,UDG counterscr
COc1ccccc1N1CCN(C(=O)c2cn(CC(C)C)c(=O)c3c2c2ccccc2n3C)CC1,0,0
Cc1ccc(C)c(-c2ccc(=O)n(Cc3ccc(F)cc3Cl)n2)c1,32µM,?
COc1cc(/C=C(/C#N)C(=O)c2ccccc2)cc(Cl)c1O,0,0
COc1cccc(NC(=O)CN(C)CC(=O)Nc2ccc(C)cc2)c1,0,0
CC1Cc2ccccc2N1S(=O)(=O)c1nnc(NC(=O)c2ccccc2)s1 (stereo unspecified),0,0
COc1cccc(C(=O)/C(=C/c2ccco2)c2nc3ccccc3o2)c1,0,0
O=C(/C=C/c1ccc(O)cc1)c1cccc(Br)c1,0,0
O=C(O)c1cc2ccc(Br)cc2[nH]1,0,0
COc1cccc(NC(=O)Cn2c(=O)oc3cc(S(=O)(=O)N4CCCCC4)ccc32)c1,0,89.1µM
COc1cccc(NC(=O)CSc2nc3c([nH]c4ccccc43)c(=O)n2-c2cccc(Cl)c2)c1,0,0
N.N.N.N.N.N.N.N.N.N.N.N.N.N.O.O.[Ru+4].[Ru+5].[Ru+5],22µM,32µM
Cc1cc(Nc2cccc(C(F)(F)F)c2)nc2ccc(NC(=O)Cc3ccc(Cl)cc3)cc12,35µM,0
CCN(C(=O)C(C)OC(=O)c1cc(=O)c2ccccc2o1)c1ccccc1 (stereo unspecified),0,0
CCC(CC)NC(=O)c1cccc(OC)c1,0,0
Oc1ccc(NCc2ccccc2OCc2ccccc2F)cc1,20µM,0
CN(C(=O)c1nc(-c2cccc(F)c2)n2c1CCCCC2)c1ccccc1F,0,0
CCCCc1noc(CN2CCC(c3nc4cc(Cl)ccc4o3)CC2)n1,0,0
CCc1ccccc1Nc1nn2c(=O)c3ccc(C(=O)NCc4cccs4)cc3nc2s1,32µM,0
COc1ccc(OCc2nc3ccccc3n2Cc2ccc(C(C)(C)C)cc2)cc1,?,0
CCCc1cc(NCc2ccccn2)n2ncc(-c3ccccc3)c2n1,0,0
CC(NC(=O)CSc1ccc2c(c1)OCCCO2)c1ccc2ccccc2c1 (stereo unspecified),0,0
COc1ccc(S(=O)(=O)N(CC(=O)NC(C)c2ccccc2)c2ccc(C)cc2)cc1OC (stereo unspecified),44.7µM,?
Cn1cc(C(=O)N2CCN(c3cccc(C(F)(F)F)c3)CC2)c2c3ccccc3n(C)c2c1=O,?,79.4µM
O=C(/C(Br)=C/Nc1ccc(Cl)c(Cl)c1)C(F)(F)F,0,0

# Compound activity (PubChem BioAssay)
